According to paper PMC4336329 (PLoS ONE, 2015):
The whole screen tested about 310,000 compounds, of which about 14,000 (4.5%) showed an effect of 50% or more. The effect is printed as a negative number. The entries come from a sample that favours strong results as a whole.

Molecular target: human ether-à-go-go-related gene (hERG) potassium channel (human, UniProt Q12809)
Test: primary screen, population patch clamp on CHO cells stably expressing hERG; higher = less effect of the substance
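Note: peak tail current of the secondary pulse compared with the same well before compound.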

human ether-à-go-go-related gene (hERG) potassium channel, sequence (Q12809 whole entry, looked up): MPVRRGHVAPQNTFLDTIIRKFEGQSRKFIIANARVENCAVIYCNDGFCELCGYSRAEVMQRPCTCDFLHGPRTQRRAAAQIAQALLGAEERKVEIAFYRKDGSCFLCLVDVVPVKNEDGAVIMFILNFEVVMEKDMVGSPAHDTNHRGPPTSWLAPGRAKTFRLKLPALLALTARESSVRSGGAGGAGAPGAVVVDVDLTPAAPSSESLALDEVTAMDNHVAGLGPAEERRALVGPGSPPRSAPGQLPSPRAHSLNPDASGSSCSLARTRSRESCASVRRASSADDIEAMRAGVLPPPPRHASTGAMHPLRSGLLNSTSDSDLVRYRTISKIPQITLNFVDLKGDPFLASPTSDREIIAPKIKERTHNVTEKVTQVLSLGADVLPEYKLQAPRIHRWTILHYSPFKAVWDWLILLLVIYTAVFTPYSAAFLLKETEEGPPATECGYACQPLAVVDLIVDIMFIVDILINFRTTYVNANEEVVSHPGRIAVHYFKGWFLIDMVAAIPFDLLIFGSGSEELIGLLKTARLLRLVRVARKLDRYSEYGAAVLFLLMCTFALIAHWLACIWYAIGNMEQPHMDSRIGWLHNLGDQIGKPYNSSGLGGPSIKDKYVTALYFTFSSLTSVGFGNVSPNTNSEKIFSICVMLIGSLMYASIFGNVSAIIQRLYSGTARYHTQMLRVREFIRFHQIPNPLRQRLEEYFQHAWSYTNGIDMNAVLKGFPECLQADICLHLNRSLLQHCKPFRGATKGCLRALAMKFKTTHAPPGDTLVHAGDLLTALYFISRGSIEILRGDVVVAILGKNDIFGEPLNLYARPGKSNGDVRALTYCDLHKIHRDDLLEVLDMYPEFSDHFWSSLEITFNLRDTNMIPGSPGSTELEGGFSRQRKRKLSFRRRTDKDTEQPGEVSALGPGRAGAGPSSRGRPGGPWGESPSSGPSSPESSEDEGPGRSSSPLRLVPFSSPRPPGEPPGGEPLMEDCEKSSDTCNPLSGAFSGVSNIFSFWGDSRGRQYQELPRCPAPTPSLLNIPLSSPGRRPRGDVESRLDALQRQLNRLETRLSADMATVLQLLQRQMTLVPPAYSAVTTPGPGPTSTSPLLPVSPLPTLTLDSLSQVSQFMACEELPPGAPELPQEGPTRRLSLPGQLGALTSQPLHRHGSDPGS

Compound | hERG current change (%, negative = inhibition) at 10uM
COc1ccc(CCNC(=O)CN2CCN(c3ccccc3Cl)CC2)cc1 | -19%
O=C(NC1CC1)c1ccc2c3c(cccc13)CC2 | -2.52%
Cc1ccc2c(c1)C1CN(C)CCC1N2C(=O)c1cccs1 (stereo not shown) | -22%
CCOC(=O)CNC(=O)CSc1nc2cccnc2n1C | 7.54%
CCCCCCn1nc(C(=O)N(CCOC)c2c(N)n(CCCC)c(=O)[nH]c2=O)c2ccccc2c1=O | -1.87%
Cc1ccc(C(=O)COC(=O)c2nc3nccc(C)n3n2)c(C)c1 | -7.14%
CCCCCCNc1cc2n(c(=O)n1)CCc1cc(OC)c(OC)cc1-2 | -46.7%
O=c1c2sccc2nc(SCc2ccc([N+](=O)[O-])cc2)n1Cc1ccccn1 | -61.6%
COc1cccc(C2c3[nH]c4ccccc4c3CCN2Cc2ncc[nH]2)c1 (stereo not shown) | -49.4%
CC(=O)c1ccc(S(=O)(=O)NCC(=O)N2CCN(C/C=C/c3ccccc3)CC2)cc1 | -38.7%
O=C(c1ccco1)N1CCN(C(=S)NC2CC3CCC2C3)CC1 (stereo not shown) | -67.3%
CCc1cccc(CC)c1C(OC(C)=O)c1cccnc1 (stereo not shown) | -0.238%
Cc1ccc(-c2nc3c(c(SCC(=O)N4CCOCC4)n2)COC(C)(C)C3)cc1 | 3.09%
COc1ccc(CCn2c(N3CCOCC3)nc3c2c(=O)[nH]c(=O)n3C)cc1 | -15.5%
CCOc1ccc(-n2c(C)nnc2SCC(=O)N(CC)CC)cc1 | 2.63%
CCC(=NCCCn1ccnc1)c1c(O)n(-c2ccccc2)c(=O)[nH]c1=O | 7.4%
COc1ccc(C2c3ccc(O)cc3Oc3ncn4nc(-c5ccccn5)nc4c32)cc1 (stereo not shown) | 17.9%
CCOCc1nnc(NC(=O)C2CC(=O)N(CCc3ccc(F)cc3)C2)s1 (stereo not shown) | 5.97%
C=CCN(c1ccc(C(=O)NCCc2ccccc2)cc1)S(C)(=O)=O | -6.23%
COc1ccc(N2C(=O)CC(NCCNc3ccc([N+](=O)[O-])cn3)C2=O)cc1 (stereo not shown) | -34%
O=C(O)c1ccc(-[n+]2c(-c3ccccc3)cc(-c3ccccc3)cc2-c2ccccc2)cc1.[O-][Cl+3]([O-])([O-])[O-] | 14.8%

Compound | hERG current change (%, negative = inhibition) at 10uM
CCOC(=O)N1CCN(C(=O)Cn2ccc3c(OC)cccc3c2=O)CC1 | 6.78%
Cc1cccn2c(CN3CCSCC3)c(C(=O)N3CCOCC3)nc12 | 0.407%
COc1ccccc1NC(=O)/C(=C\c1cccnc1)NC(=O)c1ccccc1 | -65.5%
Cc1ccc2c(CN3CCN(Cc4ccccc4)CC3)cc(=O)oc2c1 | -78.9%
O=C(Nc1ccc(F)cc1)N1CCN(c2ccc(F)cc2)CC1 | -67.8%
CCC(C)CCN1CCN=C1Nc1ccccc1 (stereo not shown) | -1.89%
O=C(O)c1ccc(COc2ccccc2[N+](=O)[O-])o1 | 14.8%
O=C(Cn1c(-c2ccccc2)noc1=O)Nc1ccc(N2CCCCCC2)cc1 | 6.95%
S=C(NCCc1ccccc1)N1CCCC1 | 9.47%
Cc1c(C(C)(C)O)[nH]c2ccc(C#N)cc12 | 26.4%
O=C(Cn1cc[n+](CC(=O)c2ccc(Cl)cc2Cl)c1)c1ccc(Cl)cc1Cl.[Br-] | -61.5%
C/C=C(\C)CN1CCCC(N(C)CCc2ccc(OC)c(OC)c2)C1 (stereo not shown) | -27.5%
O=C(/C=C/c1ccccc1[N+](=O)[O-])N1CCN(c2ccc(F)cc2)CC1 | -56.5%
CCOC(=O)C1(Cc2cccc(OC)c2)CCN(Cc2cccc3c2OCO3)CC1 | -39.4%
CC(C)C(=O)OCC(=O)Nc1ccc(N=Nc2ccccc2)cc1 | 4.2%
Cc1cc(NCCCn2ccnc2)n2nc(-c3ccc(F)cc3)cc2n1 | -14%
O=C(O)C1(NS(=O)(=O)c2ccc(F)c(Cl)c2)CCCCC1 | 7.65%
COc1ccc(C(=O)c2cn[nH]c2-c2ccc(C)cc2O)cc1 | -2.49%
Cc1ccc(-n2nnnc2Sc2nc([N+](=O)[O-])nn2C)c(C)c1 | -27.6%
CC(C)Oc1ccc(NC(N)=O)cc1 | 1.14%
Cc1ccc(O)c(NC(=O)C2CC(c3ccc(F)cc3)=NO2)c1 (stereo not shown) | -3.98%

Compound | hERG current change (%, negative = inhibition) at 10uM
CCOC(=O)N1CCN(C(=O)c2cc(COc3cccc(C(F)(F)F)c3)on2)CC1 | -76.7%
CCN(CC(=O)NCc1cccs1)C(=O)CCCOc1ccc(C(C)(C)C)cc1 | -52.6%
Cc1nc2sc(C(c3ccccc3)N3CCN(C(=O)c4ccco4)CC3)c(O)n2n1 (stereo not shown) | 8.97%
Cc1cccc(NC(=O)c2cc([N+](=O)[O-])ccc2NCC2CCCO2)n1 (stereo not shown) | -80.9%
O=C(O)c1cccc(CSc2nc(-c3ccccc3)cc(C(F)(F)F)n2)c1 | 0.347%
COc1ccc(S(=O)(=O)N2CCCC(C(=O)NCCCn3ccnc3)C2)cc1OC (stereo not shown) | 7.83%
CC(=O)c1c(C)[nH]c(C(=O)N2c3ccccc3CC2C)c1C (stereo not shown) | 5.33%
COc1ccc(CCNC(=O)c2cc3c(=O)n4cccc(C)c4nc3s2)cc1OC | 21.3%
COc1ccc(C(=O)NC2CC2)cc1OC1CCN(Cc2ccc(F)cc2)CC1 | -81.8%
COc1ccc(Cl)cc1N1CCN(CCNC(=O)Nc2ccccc2C)CC1 | -40.1%
Cc1nn(-c2cc(N3CCCCCC3)ccc2[N+](=O)[O-])c(=O)c2ccccc12 | 6.02%
COc1ccc(C(=O)N/C(=C\c2cn(C)c3ccccc23)C(=O)NCCCN2CCOCC2)cc1 | 4.94%
O=C(Nc1cc(S(=O)(=O)N2CCOCC2)ccc1N1CCOCC1)C1CCCO1 (stereo not shown) | -3.99%
Cc1nc2nc(C)c(CCC(=O)N3CCN(c4ccccc4)CC3)c(C)n2n1 | -56.2%
CC1(C)NC(=O)N(CCCCOc2cccc(C(F)(F)F)c2)C1=O | -6.92%
COc1ccc(-c2noc(N3CCC(C(=O)NCc4ccccc4Cl)CC3)n2)cc1 | -11.9%
COc1ccc(C2N=C(N)N=C(N)N2c2ccccc2OC)cc1OC.Cl (stereo not shown) | -11.7%
c1ccc(-n2cccc2)c(N2CCCCC2)c1 | 3.76%
O=C(Nc1ccncc1)C1CCN(S(=O)(=O)c2ccc(Cl)c(C(F)(F)F)c2)CC1 | -69.9%
